From PubChem BioAssay AID488777 (Sanford-Burnham Center for Chemical Genomics, 2010) come the findings set out here.

Unmarked numbers belong to inactive results. No rule for the calls is given here. Some results are limits rather than exact numbers.

The nature of the test: AlphaScreen signal interference by SUMOylation inhibitors, SAR follow-up, artefact control for SUMOylation inhibitor project, biochemical (AID 488777). As to conditions: purified counter-screen enzymes, TR-FRET, 60 min.
On to `CCCCn1c(NC(=O)c2ccccc2Cl)c(S(=O)(=O)c2ccccc2)c2nc3ccccc3nc21`, for which the IC50 was more than 100 µM.

As for `COC(=O)C=C(NC(CO)(CO)CO)C(=O)OC`, the IC50 is more than 100 µM. For `C=C[C@@H](Nc1ccccc1)C12C=CC(O1)C(C(=O)OC)=C2C(=O)OC` (some centres undefined), the IC50 is more than 100 µM. Take `CCCCn1c(NC(=O)c2ccco2)c(C#N)c2nc3ccccc3nc21`: the IC50 was more than 100 µM.

Turning to `CCCCn1c(NC(=O)c2cccc(Cl)c2)c(C#N)c2nc3ccccc3nc21`, the IC50 was more than 100 µM. In the case of `CCCC1=NN(c2ccc(C(=O)O)cc2)C(=O)/C1=C/c1ccc(OCc2ccccc2)c(OC)c1`, the IC50 is more than 100 µM.

In the case of `CCCCn1c(NC(=O)c2ccccc2Cl)c(C#N)c2nc3ccccc3nc21`, the IC50 is more than 100 µM. In the case of `CCCCn1c(NC(=O)C2CCCCC2)c(C#N)c2nc3ccccc3nc21`, the IC50 is more than 100 µM. With `N#Cc1c(NC(=O)c2ccccc2Cl)n(Cc2ccccc2)c2nc3ccccc3nc12`, the IC50 is more than 100 µM.

Regarding `COC(=O)C1=C(C(=O)OC)C2(C(Cc3ccc(F)cc3)Nc3ccccc3)C=CC1O2` (centres undefined), the IC50 was more than 100 µM. As for `COC(=O)C1=C(C(=O)O)C2C=CC1([C@@H](Cc1ccccc1)Nc1ccccc1)O2` (some centres undefined), the IC50 was more than 100 µM. For `COC(=O)C1=C(C(=O)OC)C2(C(Cc3ccc(OC(F)(F)F)cc3)Nc3ccccc3)C=CC1O2` (centres undefined), the IC50 was more than 100 µM. For `CCCCn1c(N)c(C#N)c2nc3ccccc3nc21`, the IC50 was more than 100 µM.

Take `c1ccc(CC(Nc2ccccc2)c2ccco2)cc1` (centres undefined): the IC50 was more than 100 µM.
